Data taken from PubChem BioAssay (NCATS).
Results filed as inconclusive are left out. Entries that show only a call come without a potency. The source made the active and inactive calls. Calls follow the shape of the dose curve; as a rule, active = well fitted cell-killing curve with a large enough effect; inconclusive = small, poorly fitted or top-dose-only effect, or effect the other way; inactive = no such curve, though single readings can be large or run the other way.

Assay: MultiTox-Fluor Cytotoxicity Assay - LYMP1-002 - Dead Cells (AID 960); also: nearly all actives have a fitted effect of over 60% in size
Conditions: LYMP1-002 lymphoblastoid cells, dead-cell protease fluorescence; series mostly up to 46.1 µM
Excerpt: NIH Chemical Genomics Center [NCGC]
NIH Molecular Libraries Screening Centers Network [MLSCN]
National Institutes of Environmental Health Sciences [NIEHS]
National Toxicology Program [NTP]
We have developed a 1536-well cell-based assay for quantitative high throughput screening (qHTS) against a number of cell lines to determine in vitro cytotoxicity of small molecules. This particular assay uses a human lymphoblastoid cell line (LYMP1-002) purchased from Coriell Institute.
NCGC Assay Protocol Summary:
The MultiTox-Fluor Cytotoxicity Assay (Promega) is a homogeneous method to simultaneously measure the relative number of live and dead cells in culture by detecting changes in cell membrane integrity. There are two fluorogenic peptide substrates in the assay reagent. Viable cells are determined when the cell-permeant substrate (GF-AFC) enters the cell and is cleaved by protease from live cells resulting in liberated fluorophore. This live-cell protease activity restricted to viable cells is proportional to cell number. The dead cells are determined by using fluorogenic cell-impermeant peptide substrate (bis-AAF-R110) which cleaved by dead cell proteases leaking from damaged cell membrane.
Using the MultiTox-Fluor Cytotoxicity Assay, the relative number of dead cells was measured in the lymphoblastoid cell line with complete culture medium following compound treatment for 16 hours. The assay was performed in opaque black Kalypsys 1536-well plates. In the screen, tetraoctylammonium bromide was used as positive control. Library compounds were measured for their ability to cause acute toxicity in the cell line, as reflected by an increase in dead cell protease activity, in a concentration-dependent manner. Data were normalized to the controls for basal activity (DMSO only) and 100% stimulation (15 uM tetraoctylammonium bromide). AC50 values were determined from concentration-response data modeled with the standard Hill equation.
qHTS protocol for MultiTox-Fluor Cytotoxicity assay
[Step] [Parameter] [Value] [Description]
1. Reagent; 5 uL; 2500 lymphoblastoid cells/well
2. Time; 5 hr; 37 C incubation
4. Controls; 23 nL; Tetraoctylammonium bromide 6.4pM to 92 uM
5. Time; 16 hr; 37 C incubation
6. Reagent; 5 uL; MuliTox-Fluor Assay reagent
7. Time; 60 min; Room Temperature
8. Detection; dead-cell fluorescence (Ex/Em=485/520); EnVision plate reader
Keywords: cytotoxicity, lymphoblastoid cell line, fluorescence, NTPHTS, NTPHTS_NCGC, NIEHS, EPA, DSSTox, MLSMR, MLSCN, NIH Roadmap, qHTS, NCGC
Potency is read from the fitted curve at half-maximal effect.

Compound | Potency
CCCCCCCC(=O)O | inactive
CCOC(C)=O | inactive
Cc1ccccc1 | inactive
CCOc1ccc2c(c1)C(C)=CC(C)(C)N2 | inactive
O=S(=O)(O)O | inactive
O=C(O)CCC(=O)C(=O)O | inactive
CC(C)=O | inactive
CC(O)CO (centres undefined) | inactive
CC(C)(C)NC(=O)[C@@H]1C[C@@H]2CCCC[C@@H]2CN1C[C@@H](O)[C@H](Cc1ccccc1)NC(=O)[C@H](CC(N)=O)NC(=O)c1ccc2ccccc2n1 | 31.6 µM (active)
CC1=C2[C@@H]([C@H](C)CC[C@H]2/C=C(\C)C(=O)O)[C@H](O)C1 | inactive
Nc1ccn([C@H]2CS[C@@H](CO)O2)c(=O)n1 | inactive
CCCCC/C=C\C/C=C\CCCCCCCC(=O)O | inactive
IC(I)I | inactive
CCCCCCCC/C=C\CCCCCCCC(=O)O | inactive
